Assay results reported in PubChem BioAssay AID651592 (Sanford-Burnham Center for Chemical Genomics, 2012).
The source made the active and inactive calls.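 How the source made its calls: active means NF-kB reporter IC50 at most 10 µM, IL-8 IC50 within fivefold of it with bacterial filtrate but not with TNF-alpha; inactive means the rest.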

Biological target: Interleukin-8 (Homo sapiens) (UniProt P10145)
Test: inhibitors of NFkB activation in CF airway cells, SAR follow-up, KKLEB cells, panel, IL8 HTRF, NFkB-GFP (AID 651592);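 further: immortalized cystic fibrosis airway epithelial KKLEB cells with an NF-kB GFP reporter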
Details: PAF/TNFa-induced NFkB-GFP / IL8 HTRF, mean of runs

Chain of Interleukin-8 (Homo sapiens) (P10145 whole entry, looked up): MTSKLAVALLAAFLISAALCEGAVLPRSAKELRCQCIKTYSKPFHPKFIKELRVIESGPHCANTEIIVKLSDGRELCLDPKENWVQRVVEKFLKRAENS

| SMILES | outcome |
| --- | --- |
| O=C(Nc1ccc(N2CCN(C(=O)c3ccccc3)CC2)cc1)c1cc(Br)cc(Br)c1 | active |
| O=C(Nc1ccc(N2CCN(C(=O)c3ccc(F)cc3)CC2)cc1)c1cc(Br)cc(Br)c1 | active |
| O=C(Nc1ccc(N2CCN(C(=O)c3ccc(F)cc3)CC2)cc1)c1cccc(Br)c1 | active |
| O=C(Nc1ccc(N2CCN(C(=O)c3ccccc3)CC2)cc1)c1cccnc1 | active |
| O=C(Nc1ccc(N2CCN(C(=O)c3ccccc3)CC2)cc1)c1ccccc1 | active |
| CCOc1ccc(NCc2cc3c(-c4ccc(F)cc4)nn(-c4ccccc4)c3[nH]c2=O)cc1 | active |
| O=C(Nc1ccc(N2CCN(C(=O)c3ccccc3)CC2)cc1)c1cccc(Br)c1 | active |
| O=C(Nc1ccc(N2CCN(C(=O)c3ccc(F)cc3)CC2)cc1)c1cccnc1 | active |
| O=C(Nc1ccc(N2CCN(C(=O)c3ccccc3F)CC2)cc1)c1cccnc1 | active |
| O=C(Nc1ccc(N2CCN(C(=O)c3ccccc3Cl)CC2)cc1)c1ccncc1 | active |
| O=C(Nc1ccc(N2CCN(C(=O)c3ccccc3)CC2)cc1)c1ccccn1 | active |
| O=C(Nc1ccc(N2CCN(C(=O)c3ccc(F)cc3)CC2)cc1)c1ccccc1 | active |
| O=C(Nc1ccc(N2CCN(C(=O)c3ccc(F)cc3)CC2)cc1)c1ccncc1 | active |
| O=C(Nc1ccc(N2CCN(C(=O)c3ccccc3F)CC2)cc1)c1ccccc1 | active |
| O=C(Nc1ccc(N2CCN(C(=O)c3ccc(F)cc3)CC2)cc1)c1ccccn1 | active |
| O=C(Nc1ccc(N2CCN(C(=O)c3ccccc3)CC2)cc1)c1ccncc1 | active |
| CCOc1ccc(NCc2cc3c(C)nn(-c4ccccc4)c3[nH]c2=O)cc1 | active |

| SMILES | outcome |
| --- | --- |
| CCOc1ccc(NCc2cc3c(C(C)(C)C)nn(-c4ccccc4)c3[nH]c2=O)cc1 | active |
| CCOc1ccc(NCc2cc3c(C(C)(C)C)nn(-c4ccc(Cl)cc4)c3[nH]c2=O)cc1 | active |
| Cc1ccc(CNCc2cc3c(C(C)(C)C)nn(-c4ccccc4)c3[nH]c2=O)cc1 | active |
| O=C(Nc1ccc(N2CCN(C(=O)c3ccccc3Cl)CC2)cc1)c1ccccc1 | inactive |
| O=C(Nc1ccc(N2CCN(C(=O)c3ccccc3Cl)CC2)cc1)c1cc(Br)cc(Br)c1 | active |
| O=C(Nc1ccc(N2CCN(C(=O)c3ccccc3Cl)CC2)cc1)c1ccccn1 | active |
| CCOc1ccc(NCc2cc3c(-c4ccc(OC)c(OC)c4)nn(-c4ccccc4)c3[nH]c2=O)cc1 | active |
| O=C(Nc1ccc(N2CCN(C(=O)c3ccccc3Cl)CC2)cc1)c1cccnc1 | active |
| O=C(Nc1ccc(N2CCN(C(=O)c3ccccc3F)CC2)cc1)c1ccncc1 | active |
| O=C(Nc1ccc(N2CCN(C(=O)c3ccccc3F)CC2)cc1)c1cccc(Br)c1 | active |
| Cc1ccc(NCc2cc3c(C(C)(C)C)nn(-c4ccccc4)c3[nH]c2=O)cc1 | active |
| O=C(Nc1ccc(N2CCN(C(=O)c3ccccc3F)CC2)cc1)c1cc(Br)cc(Br)c1 | active |
| O=C(Nc1ccc(N2CCN(C(=O)c3ccccc3Cl)CC2)cc1)c1cncc(Br)c1 | active |
| O=C(Nc1ccc(N2CCN(C(=O)c3ccccc3Cl)CC2)cc1)c1cccc(Br)c1 | active |
| O=C(Nc1ccc(N2CCN(C(=O)c3ccccc3)CC2)cc1)c1cncc(Br)c1 | active |
| O=C(Nc1ccc(N2CCN(C(=O)c3ccc(F)cc3)CC2)cc1)c1cncc(Br)c1 | active |
| O=C(Nc1ccc(N2CCN(C(=O)c3ccccc3F)CC2)cc1)c1ccccn1 | active |
